Reference: the supplement of paper PMC12645437, “Orthogonal IMiD-Degron Pairs Induce Selective Protein Degradation in Cells” (ACS Chemical Biology, 2025)
In all, about 8,300 sequences were measured (“log2 fold change of degron read counts, EGFP-low vs EGFP+ sorted cells (limma voom), compound-induced degradation”: median about -1.1, highest 2% from about 3.2 on). The sample holds the highest values, similar sequences and a random draw of the others, so the mix is not that of the screen.

T1: CRBN, Q96SW2
T1 chain: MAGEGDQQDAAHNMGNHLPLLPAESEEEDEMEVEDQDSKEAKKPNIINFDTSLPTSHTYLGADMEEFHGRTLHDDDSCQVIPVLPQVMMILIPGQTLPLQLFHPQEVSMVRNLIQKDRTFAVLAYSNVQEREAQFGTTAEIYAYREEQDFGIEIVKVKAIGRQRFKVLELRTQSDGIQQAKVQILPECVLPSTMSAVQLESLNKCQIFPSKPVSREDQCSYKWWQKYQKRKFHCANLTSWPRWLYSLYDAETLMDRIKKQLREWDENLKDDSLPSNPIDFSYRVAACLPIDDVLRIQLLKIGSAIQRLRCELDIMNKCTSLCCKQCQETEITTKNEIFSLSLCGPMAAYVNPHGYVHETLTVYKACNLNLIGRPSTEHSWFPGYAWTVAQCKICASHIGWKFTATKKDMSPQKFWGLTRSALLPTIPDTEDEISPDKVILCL


Target: T1, CRBN, Q96SW2
Assay: log2 fold change of degron read counts, EGFP-low vs EGFP+ sorted cells (limma voom), compound-induced degradation; higher = more compound-induced degradation of the degron-EGFP fusion; degrons are variants of IKZF1/3 zinc finger 2; compound dose not given here
Conditions: Jurkat, 18 h
[1] = compound: compound 19 (5-tert-butyl-thalidomide)
[2] = compound: compound 22 (5-morpholino-thalidomide)
[3] = compound: compound 33 (diphenyl IMiD analogue)
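Note: pooled lentiviral library of zinc finger degron-EGFP fusions in mCherry-positive Jurkat cells, FACS-sorted after compound exposure, with degron abundance counted by next-generation sequencing.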

Row | Sequence | log2 fold change of degron read counts [1] | log2 fold change of degron read counts [2] | log2 fold change of degron read counts [3] | log2 fold change of degron read counts (compound: thalidomide)
1 | FVCPICGRLFTQKGNLLRHIKL [46F_47V_49P_50I_52G_53R_54L_55F_67L_, Q9UKT9] | -1.24 | -0.36 | 0.85 | 1.08
2 | LVCNQCGFKCTQKGNLLRHIKL [46L_47V_49N_50Q_52G_53F_54K_55C_67L_, Q9UKT9] | -2.22 | -2.27 | -2.4 | -0.986
3 | FFCSVCGHHFTQKGNLLRHIKL [46F_47F_49S_50V_52G_53H_54H_55F_67L_, Q9UKT9] | -2.1 | -2.74 | -2.17 | -1.83
4 | FCCNQCGHNFTQKGNLLRHIKL [46F_47C_49N_50Q_52G_53H_54N_55F_67L_, Q9UKT9] | -2.54 | -3.15 | -2.94 | -2.37
5 | FHCPVCGAMFTQKGNLLRHIKL [46F_47H_49P_50V_52G_53A_54M_55F_67L_, Q9UKT9] | 1.4 | 1.46 | 1.42 | -0.0518
6 | FYCNQCGRRFTQKGNLLRHIKL [46F_47Y_49N_50Q_52G_53R_54R_55F_67L_, Q9UKT9] | -2.62 | -2.54 | -2.6 | -2.29
7 | LFCPICGFVCTQKGNLLRHIKL [46L_47F_49P_50I_52G_53F_54V_55C_67L_, Q9UKT9] | 3.02 | 2.99 | 1.66 | 1.45
8 | FLCNVCGAQFTQKGNLLRHIKL [46F_47L_49N_50V_52G_53A_54Q_55F_67L_, Q9UKT9] | -2.31 | -2.24 | -0.00793 | -0.809
9 | FGCPVCGARFTQKGNLLRHIKL [46F_47G_49P_50V_52G_53A_54R_55F_67L_, Q9UKT9] | 3.6 | 2.1 | -0.116 | 1.03
10 | FLCPVCGARFTQKGNLLRHIKL [46F_47L_49P_50V_52G_53A_54R_55F_67L_, Q9UKT9] | -0.179 | -0.342 | 0.651 | 1.68
11 | FQCPVCGADFTQKGNLLRHIKL [46F_47Q_49P_50V_52G_53A_54D_55F_67L_, Q9UKT9] | -0.246 | 1.22 | 2.37 | 3.4
12 | FKCPVCGARFTQKGNLLRHIKL [46F_47K_49P_50V_52G_53A_54R_55F_67L_, Q9UKT9] | -1.78 | -2.92 | -2.71 | -1.48
13 | FCCPVCGADFTQKGNLLRHIKL [46F_47C_49P_50V_52G_53A_54D_55F_67L_, Q9UKT9] | 0.844 | 0.509 | 1.45 | 0.741
14 | FVCPVCGADFTQKGNLLRHIKL [46F_47V_49P_50V_52G_53A_54D_55F_67L_, Q9UKT9] | -0.973 | 0.651 | 1 | 1.76
15 | FRCPVCGARFTQKGNLLRHIKL [46F_47R_49P_50V_52G_53A_54R_55F_67L_, Q9UKT9] | -1.26 | -1.08 | -0.255 | 0.153
16 | FTCPVCGARFTQKGNLLRHIKL [46F_47T_49P_50V_52G_53A_54R_55F_67L_, Q9UKT9] | 0.934 | 2.59 | 1.76 | 2.95
17 | FFCPVCGALFTQKGNLLRHIKL [46F_47F_49P_50V_52G_53A_54L_55F_67L_, Q9UKT9] | 1.62 | 1.64 | 1.45 | 0.0806

Row | Sequence | log2 fold change of degron read counts [1] | log2 fold change of degron read counts [2] | log2 fold change of degron read counts [3] | log2 fold change of degron read counts (compound: thalidomide)
18 | FVCPVCGALFTQKGNLLRHIKL [46F_47V_49P_50V_52G_53A_54L_55F_67L_, Q9UKT9] | -1.75 | 0.353 | 1.26 | 0.951
19 | FQCPVCGALFTQKGNLLRHIKL [46F_47Q_49P_50V_52G_53A_54L_55F_67L_, Q9UKT9] | -1.05 | 1.65 | 1.66 | 3.5
20 | FWCPVCGARFTQKGNLLRHIKL [46F_47W_49P_50V_52G_53A_54R_55F_67L_, Q9UKT9] | 2.67 | 3.51 | 1.2 | 1.26
21 | FFCNVCGAYFTQKGNLLRHIKL [46F_47F_49N_50V_52G_53A_54Y_55F_67L_, Q9UKT9] | -0.163 | 0.227 | 0.144 | -1.05
22 | FMCEICGRNFTQKGNLLRHIKL [46F_47M_49E_50I_52G_53R_54N_55F_67L_, Q9UKT9] | -2.42 | -2.71 | -0.582 | -1.02
23 | FFCSVCGHWFTQKGNLLRHIKL [46F_47F_49S_50V_52G_53H_54W_55F_67L_, Q9UKT9] | -1.15 | -1.58 | -1.38 | -1.26
24 | FTCPICGHLFTQKGNLLRHIKL [46F_47T_49P_50I_52G_53H_54L_55F_67L_, Q9UKT9] | -2.23 | -2.6 | -1.44 | -1.57
25 | FVCPVCGARFTQKGNLLRHIKL [46F_47V_49P_50V_52G_53A_54R_55F_67L_, Q9UKT9] | 0.0453 | 2.18 | 0.744 | 2.8
26 | FQCPVCGARFTQKGNLLRHIKL [46F_47Q_49P_50V_52G_53A_54R_55F_67L_, Q9UKT9] | -0.395 | 2.27 | 1.08 | 3.63
27 | FHCPVCGARFTQKGNLLRHIKL [46F_47H_49P_50V_52G_53A_54R_55F_67L_, Q9UKT9] | 1.99 | 2.23 | 0.971 | 0.937
28 | FMCPVCGARFTQKGNLLRHIKL [46F_47M_49P_50V_52G_53A_54R_55F_67L_, Q9UKT9] | -0.509 | 0.0794 | 1.25 | 0.719
29 | FACPVCGARFTQKGNLLRHIKL [46F_47A_49P_50V_52G_53A_54R_55F_67L_, Q9UKT9] | 3.49 | 2.28 | -0.0911 | 1.06
30 | FCCPVCGARFTQKGNLLRHIKL [46F_47C_49P_50V_52G_53A_54R_55F_67L_, Q9UKT9] | 2.31 | 2.41 | 1.79 | 2.26
31 | FFCPVCGARFTQKGNLLRHIKL [46F_47F_49P_50V_52G_53A_54R_55F_67L_, Q9UKT9] | 3.35 | 3.29 | 1.72 | 1.35
32 | FECPVCGARFTQKGNLLRHIKL [46F_47E_49P_50V_52G_53A_54R_55F_67L_, Q9UKT9] | 0.67 | -0.349 | 1.42 | 2.94
33 | FDCPVCGARFTQKGNLLRHIKL [46F_47D_49P_50V_52G_53A_54R_55F_67L_, Q9UKT9] | 3.12 | 1.66 | 1.4 | 2.71
